The test system of one assay is Staphylococcus aureus. Description: Antibacterial activity against Staphylococcus aureus MRSA ATCC 43300 (CO-ADD:GP_020); MIC in CAMBH media using NBS plates, by Resazurin F(560/590). The class given is functional. Conditions: Concentration 20 uM, ASSAY_TEST Inhibition of Bacterial Growth, detection method Resazurin, Fluorescence (ex560/em590), MEDIA CAMHB, plate type 384well, CORNING #3640, time 18 hr.

For a further assay, the system named is Acinetobacter baumannii. Description: Antibacterial activity against Acinetobacter baumannii ATCC 19606 (CO-ADD:GN_034); MIC in CAMBH media using NBS plates, by Resazurin F(560/590). Type of assay: functional. The conditions noted are these: Concentration 20 uM, ASSAY_TEST Inhibition of Bacterial Growth, detection method Resazurin, Fluorescence (ex560/em590), MEDIA CAMHB, plate type 384well, CORNING #3640, time 18 hr. Background: Alamar Blue is a resazurin reagent that responds to reducing activity.

The next assay deals with Escherichia coli. The assay can be described thus: Antibacterial activity against Escherichia coli ATCC 25922 (CO-ADD:GN_001); MIC in CAMBH media using NBS plates, by Resazurin F(560/590). Type of assay: functional. The conditions noted are these: Concentration 20 uM, ASSAY_TEST Inhibition of Bacterial Growth, detection method Resazurin, Fluorescence (ex560/em590), MEDIA CAMHB, plate type 384well, CORNING #3640, time 18 hr.

For the next assay, the system named is Klebsiella pneumoniae. The conditions noted are these: Concentration 20 uM; ASSAY_TEST Inhibition of Bacterial Growth; detection method Absorption (OD600); MEDIA CAMHB; plate type 384well; NBS; CORNING #3640; time 18 hr.
Another assay concerns Candida albicans. The conditions noted are these: 20 µM.
In another assay the test system is Cryptococcus neoformans. The conditions noted are these: Concentration 20 uM; ASSAY_TEST Inhibition of Fungal Growth; detection method Resazurin; Absorption (OD600-OD570); plate type 384well; NBS; CORNING #3640.

Our source for the Inhibition values is ChEMBL document CHEMBL4296182, “CO-ADD screening of NIH NCI Diversity Set V”.

For part of these data: Entries with a potency or affinity are not part of this list.

The term Inhibition denotes the change of the read-out against control, counted positive when it falls.

With `CCOC(=O)c1ccc2c(c1)NCc1cccc(OC)c1O2`, the Inhibition was 4.26% in the assay on Staphylococcus aureus; -16.83% with Acinetobacter baumannii; 9.22% with Escherichia coli; 6.83% in the assay with Klebsiella pneumoniae; 9.96% with Candida albicans; -17.21% in the assay on Cryptococcus neoformans.
With `Cc1cc(NC(=O)OC(C)C)ccc1-c1ccc(NC(=O)OC(C)C)cc1C`, the Inhibition in the assay on Staphylococcus aureus is 6.05%; with Acinetobacter baumannii it was 1.04%; in the assay with Escherichia coli, -21.51%; in the assay on Klebsiella pneumoniae, 2.57%; in the assay on Candida albicans, 2.22%; with Cryptococcus neoformans, 33.06%.
On to `Cc1nn(-c2ccccc2)nc1C(=O)Nc1ccc2[nH]ncc2c1`, for which the Inhibition with Staphylococcus aureus was 18.91%; in the assay on Acinetobacter baumannii, 2.54%; with Escherichia coli it was 5.87%; in the assay on Klebsiella pneumoniae, 6.45%; in the assay with Candida albicans, -0.76%; in the assay on Cryptococcus neoformans, -15.47%.
Take `O=C1C2C3C=CC(CC3)C2S(=O)(=O)C2C3C=CC(CC3)C12` (stereo unspecified): the Inhibition was 13.49% in the assay on Staphylococcus aureus; 12.35% in the assay with Acinetobacter baumannii; 8.07% in the assay on Escherichia coli; 7.08% with Klebsiella pneumoniae; 3.05% with Candida albicans; -7.34% in the assay with Cryptococcus neoformans.
Consider `O=c1[nH]c(=S)c2nc(S)n(-c3ccccc3)c2[nH]1`, for which the Inhibition was 13.04% in the assay with Staphylococcus aureus; 12.41% with Acinetobacter baumannii; 5.84% in the assay with Escherichia coli; 9.43% in the assay on Klebsiella pneumoniae; 0.52% with Candida albicans; -6.47% in the assay with Cryptococcus neoformans.
For `Nc1n[nH]c(CO)n1.O=C(O)CO`, the Inhibition in the assay on Staphylococcus aureus is 4.42%; in the assay on Acinetobacter baumannii, -8.74%; with Escherichia coli, 3.45%; in the assay with Klebsiella pneumoniae, 8.84%; with Candida albicans, 0.2%; with Cryptococcus neoformans, -5.13%.
In the case of `CNc1nc(SC)n(C)c(=O)c1N=O`, the Inhibition in the assay with Staphylococcus aureus is 10.57%; with Acinetobacter baumannii, -4.07%; with Escherichia coli, 13.38%; in the assay with Klebsiella pneumoniae, 9.07%; in the assay with Candida albicans, -3.41%; in the assay on Cryptococcus neoformans it was -15.4%.
For `Cc1cccc(C)c1NC(=O)Nc1ccc(S(N)(=O)=O)cc1`, the Inhibition is -3.68% in the assay with Staphylococcus aureus; 5.47% in the assay on Acinetobacter baumannii; 8.39% in the assay on Escherichia coli; 5.63% in the assay with Klebsiella pneumoniae; 0.87% with Candida albicans; -12.09% in the assay on Cryptococcus neoformans.
As for `CC1=NCC(C)c2ccccc21` (stereo unspecified), the Inhibition with Staphylococcus aureus is 18.64%; in the assay on Acinetobacter baumannii it was -4.26%; with Escherichia coli, 9.51%; in the assay on Klebsiella pneumoniae, 8.39%; with Candida albicans it was -2.04%; in the assay with Cryptococcus neoformans it was -2.64%.
For the compound `CCC1=[N+]([O-])[N+]([O-])=C(c2ccccc2)/C1=N/O`, the Inhibition with Staphylococcus aureus was 10.92%; in the assay on Acinetobacter baumannii, 10.01%; with Escherichia coli it was -4.02%; in the assay on Klebsiella pneumoniae it was 8.43%; in the assay on Candida albicans, 7.14%; in the assay on Cryptococcus neoformans, -1.35%.
In the case of `O=C(O)/C(Cc1c[nH]nn1)=N\O`, the Inhibition in the assay on Staphylococcus aureus was -3.12%; with Acinetobacter baumannii, -10.75%; in the assay with Escherichia coli, 6.44%; in the assay with Klebsiella pneumoniae it was 7.49%; with Candida albicans, 2.24%; with Cryptococcus neoformans, -5.01%.
As for `Cc1[nH]c(=O)n(C(C)C)c(=O)c1Br`, the Inhibition with Staphylococcus aureus was 12.85%; with Acinetobacter baumannii, -11.08%; with Escherichia coli it was 12.66%; in the assay with Klebsiella pneumoniae it was 5.3%; with Candida albicans, 0.37%; in the assay with Cryptococcus neoformans it was -6.73%.
`COc1cc(/C=N/N=c2\[nH]c3c(=O)n(C)c(=O)n(C)c3[nH]2)ccc1O`: the Inhibition with Staphylococcus aureus was 15.24%; with Acinetobacter baumannii it was -6.89%; in the assay on Escherichia coli it was 14.34%; in the assay with Klebsiella pneumoniae, -8.37%; with Candida albicans it was 48.3%; in the assay on Cryptococcus neoformans, 33.61%.
Take `Nc1ccc(/N=N/c2ccccc2Cl)c(N)n1`: the Inhibition with Staphylococcus aureus was 4.22%; with Acinetobacter baumannii, -1.2%; with Escherichia coli, 2.51%; in the assay on Klebsiella pneumoniae it was 18.4%; in the assay with Candida albicans it was 14.2%; in the assay on Cryptococcus neoformans, -16.58%.
Consider `O=c1[nH]c(=O)n2ncnc2[nH]1`, for which the Inhibition in the assay with Staphylococcus aureus is 16.94%; in the assay on Acinetobacter baumannii it was -11.21%; in the assay on Escherichia coli, 5.82%; with Klebsiella pneumoniae, 7.37%; in the assay on Candida albicans it was -1.3%; in the assay with Cryptococcus neoformans, -10.02%.
As to `Cc1ccc(C(C)C)cc1NC(=O)Nc1ccc([N+](=O)[O-])cc1`, the Inhibition with Staphylococcus aureus is 19.7%; in the assay on Acinetobacter baumannii, 7.88%; in the assay with Escherichia coli, -5.77%; with Klebsiella pneumoniae, 22.27%; in the assay with Candida albicans, 8.72%; in the assay with Cryptococcus neoformans it was -7.56%.
Take `O=c1oc2c(cc1O)oc(=O)c1cc(O)c(O)c(O)c12`: the Inhibition in the assay with Staphylococcus aureus was 7.4%; in the assay with Acinetobacter baumannii, 17.2%; in the assay on Escherichia coli, 5.53%; in the assay on Klebsiella pneumoniae it was 31.38%; with Candida albicans, 14.8%; with Cryptococcus neoformans, -7.17%.
Turning to `c1ccc2nc(NN=C3CCCCC3)ccc2c1`, the Inhibition was 9.39% in the assay on Staphylococcus aureus; -16.84% in the assay on Acinetobacter baumannii; 10.6% with Escherichia coli; 9.11% with Klebsiella pneumoniae; 3.78% with Candida albicans; -6.92% in the assay with Cryptococcus neoformans.
For `c1coc(CNc2[nH]cnc3nncc2-3)c1`, the Inhibition with Staphylococcus aureus was 12.65%; in the assay with Acinetobacter baumannii it was -12.11%; in the assay with Escherichia coli it was 11.54%; in the assay on Klebsiella pneumoniae, 7.55%; in the assay on Candida albicans, 0.96%; in the assay with Cryptococcus neoformans, -6.46%.
Consider `Clc1nc(Oc2ccccc2)nc(-c2cn(-c3ccccc3)c3ccccc23)n1`, for which the Inhibition was 2.81% with Staphylococcus aureus; 4.85% in the assay on Acinetobacter baumannii; 6.07% with Escherichia coli; 3.03% in the assay with Klebsiella pneumoniae; -0.88% in the assay on Candida albicans; -13% in the assay on Cryptococcus neoformans.
Regarding `Nc1nnc(-c2cccnc2)s1`, the Inhibition in the assay on Staphylococcus aureus was -3.99%; in the assay on Acinetobacter baumannii, -10.83%; in the assay with Escherichia coli, 3.28%; with Klebsiella pneumoniae, -1.35%; with Candida albicans, 0.77%; in the assay on Cryptococcus neoformans, -10.94%.
`CC(C)(C)C(=O)Nc1ccc(NC(=O)C(C)(C)C)cc1`: the Inhibition with Staphylococcus aureus was -3.56%; in the assay with Acinetobacter baumannii, 6.93%; in the assay on Escherichia coli, 0.85%; with Klebsiella pneumoniae, 26.03%; in the assay with Candida albicans, 6.58%; with Cryptococcus neoformans, 1.66%.
For `Cc1n[nH]c2nc(N)nn2c1=O`, the Inhibition with Staphylococcus aureus was -4.36%; in the assay on Acinetobacter baumannii, -0.91%; in the assay with Escherichia coli, 10.78%; in the assay with Klebsiella pneumoniae, -2.02%; with Candida albicans, -3.85%; in the assay with Cryptococcus neoformans, -10.19%.
Consider `Cc1ccc(S(=O)(=O)NC(=O)Nc2nccs2)cc1`, for which the Inhibition with Staphylococcus aureus is 16.17%; in the assay with Acinetobacter baumannii it was -9.13%; in the assay on Escherichia coli, 9.78%; with Klebsiella pneumoniae, 14.17%; in the assay on Candida albicans, 1.46%; in the assay on Cryptococcus neoformans, -5.56%.
For the compound `Cn1c(C(=O)c2ccncc2)cc2ccccc21`, the Inhibition with Staphylococcus aureus is 10.4%; in the assay with Acinetobacter baumannii it was 13.49%; with Escherichia coli, 0.36%; in the assay on Klebsiella pneumoniae it was 4.66%; in the assay on Candida albicans, 5.59%; in the assay with Cryptococcus neoformans, -4.68%.
With `CC1=NN(c2ccccc2)C(=O)C1/N=N/c1ccc(S(N)(=O)=O)cc1` (stereo unspecified), the Inhibition with Staphylococcus aureus was -7.63%; in the assay on Acinetobacter baumannii it was 9.06%; in the assay on Escherichia coli, 7.33%; in the assay with Klebsiella pneumoniae, 5.84%; in the assay on Candida albicans, 11.2%; in the assay on Cryptococcus neoformans, -4.3%.
